Test results as given in PubChem BioAssay (EPA / NIEHS).
Values joined by “and” are separate entries in the source; they are usually repeats but may differ in a detail not shown here. Identical values can stand only once. Inconclusive results are not listed. Active and inactive are the calls of the source. The calls were made as follows, unless noted: active = hit-call score of the fitted dose curve at least 0.9, where 1 is the maximum; inactive = score below 0.9.

Columns and labels:
[1] = target: Estrogen receptor beta (Homo sapiens) (UniProt Q92731); test: OT_ER_ERbERb_0480: Odyssey Thera (OT) 8-hour HEK293T Protein-Complementation Assay for Estrogen Receptor-beta/-beta Homodimer (AID 2283357; active = hit-call score of the fitted dose curve at least 0.9, where 1 is the maximum;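 also: active means signal gain over DMSO baseline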)
Chain of Estrogen receptor beta (Homo sapiens) (Q92731 whole entry, looked up, the tested form may be a part): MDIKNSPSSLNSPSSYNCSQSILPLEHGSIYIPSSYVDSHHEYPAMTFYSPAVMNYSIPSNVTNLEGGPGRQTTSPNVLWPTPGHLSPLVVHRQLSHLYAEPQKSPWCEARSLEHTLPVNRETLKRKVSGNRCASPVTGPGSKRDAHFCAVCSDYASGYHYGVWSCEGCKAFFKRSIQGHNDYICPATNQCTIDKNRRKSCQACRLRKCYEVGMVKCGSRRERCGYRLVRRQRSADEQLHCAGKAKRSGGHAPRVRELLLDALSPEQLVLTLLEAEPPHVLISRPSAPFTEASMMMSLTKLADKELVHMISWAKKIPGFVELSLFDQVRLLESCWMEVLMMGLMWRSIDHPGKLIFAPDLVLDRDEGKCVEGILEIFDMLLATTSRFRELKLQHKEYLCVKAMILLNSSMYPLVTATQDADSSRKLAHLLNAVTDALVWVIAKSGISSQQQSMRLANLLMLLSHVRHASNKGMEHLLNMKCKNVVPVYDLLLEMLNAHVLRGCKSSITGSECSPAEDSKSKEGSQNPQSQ
Outline: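 ER-beta LBD homodimer PCA stably expressed in HEK293T; 8 h compound exposure, then formaldehyde fixation and Draq5 staining. Gain in nuclear/cytoplasmic fluorescence intensity versus DMSO vehicle, read on laser scanning cytometer.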

[2] = target: Estrogen receptor beta (Homo sapiens) (UniProt Q92731); test: OT_ER_ERbERb_1440: Odyssey Thera (OT) 24-hour HEK293T Protein-Complementation Assay for Estrogen Receptor-beta/-beta Homodimer (AID 2283380; active = hit-call score of the fitted dose curve at least 0.9, where 1 is the maximum;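 also: scored as signal increase over DMSO baseline for both agonists and antagonists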)
Outline: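 Fluorescence increase, nuclear for agonists or whole-cell for antagonists, relative to DMSO vehicle, quantified by laser scanning cytometer after fixation and Draq5 staining. Readout from 24 h treatment of HEK293T cells carrying complementation-paired ER beta LBD (aa 310-547).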

[3] = BSK_3C_Vis: BioMAP Diversity Plus: 3C Assay for Morphology Visualization (AID 2283025); details: primary human endothelial cells (HUVEC);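 also: fitted both ways so gain or loss versus DMSO counts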;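 as to AC50: light microscopy image of cell morphology used as background control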
Outline: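 Light-microscopy morphology readout, 24 h exposure, human primary umbilical vein endothelium; analysed relative to DMSO with bidirectional fitting.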

[4] = read-out: Collagen I, COL1A1 (gene 1277); test: BSK_MyoF_CollagenI: BioMAP Diversity Plus: MyoF Assay for Collagen I Biomarker Activity (AID 2284238); details: primary human lung fibroblasts
Outline: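 Human lung fibroblasts were exposed to test chemical for 24 h, then Collagen I was quantified by ELISA. Activity was fitted in the increasing direction against DMSO as the negative control and baseline.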

[5] = read-out: Collagen III, COL3A1 (gene 1281); test: BSK_MyoF_CollagenIII: BioMAP Diversity Plus: MyoF Assay for Collagen III Biomarker Activity (AID 2284239); details: primary human lung fibroblasts
Outline: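 Human lung fibroblasts were dosed with chemicals and, 24 hours later, collagen III was measured by ELISA. Activity was fitted in the positive direction against the DMSO negative-control baseline.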

[6] = read-out: Actin alpha 1 (ACTA1), ACTA1 (gene 58); test: BSK_MyoF_ACTA1: BioMAP Diversity Plus: MyoF Assay for Actin alpha 1 (ACTA1) Biomarker Activity (AID 2284244); details: primary human lung fibroblasts
Outline: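 MyoF fibroblast system (human lung); a-SMA quantified via ELISA at 24 h; DMSO-normalised, gain-of-signal endpoint.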

[7] = read-out: Interleukin 2 (IL2), IL2 (gene 3558); test: BSK_BT_xIL2: BioMAP Diversity Plus: BT Assay for Interleukin 2 (IL2) Biomarker Activity (AID 2284245); details: primary human B cells with PBMC
Outline: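 Co-cultures of primary human B cells and PBMC are treated with chemical and sampled at 24 h. IL-2 secretion is quantified by Luminex xMAP, with DMSO-treated wells as baseline.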

[8] = read-out: Basic fibroblast growth factor (bFGF), FGF2 (gene 2247); test: BSK_MyoF_bFGF: BioMAP Diversity Plus: MyoF Assay for Basic fibroblast growth factor (bFGF) Biomarker Activity (AID 2284246); details: primary human lung fibroblasts
Outline: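 Fibroblasts from human lung, 24 h dosing. bFGF by ELISA; gain of signal over DMSO.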

[9] = read-out: Collagen IV, COL4A1 (gene 1282); test: BSK_MyoF_CollagenIV: BioMAP Diversity Plus: MyoF Assay for Collagen IV Biomarker Activity (AID 2284247); details: primary human lung fibroblasts
Outline: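 Lung fibroblasts (human primary) treated with chemicals were assayed after 24 h for Collagen IV using an ELISA, with DMSO serving as negative control and baseline for a positive-direction fit.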

[10] = read-out: Plasminogen activator inhibitor-1 (PAI1), SERPINE1 (gene 5054); test: BSK_MyoF_PAI1: BioMAP Diversity Plus: MyoF Assay for Plasminogen activator inhibitor-1 (PAI1) Biomarker Activity (AID 2284256); details: primary human lung fibroblasts
Outline: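 ELISA read-out of PAI-1 from primary human lung fibroblast cultures 24 h after dosing; gain-of-signal fit versus DMSO control.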

[11] = read-out: Decorin, DCN (gene 1634); test: BSK_MyoF_Decorin: BioMAP Diversity Plus: MyoF Assay for Decorin Biomarker Activity (AID 2284265); details: primary human lung fibroblasts
Outline: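 Human lung fibroblasts in the MyoF system were exposed to compound for 24 h, after which decorin was quantified by ELISA. Activity was fitted in the positive direction relative to DMSO negative control.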

[12] = BSK_MyoF_SRB: Viability Assessment in the BioMAP Diversity Plus: MyoF Assay (AID 2284267); details: primary human lung fibroblasts;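 also: total protein by SRB absorbance in parallel cultures as cytotoxicity measure; cells assessed 24 h after compound addition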
Outline: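 In this viability endpoint, fibroblasts from human lung are treated for 24 h, TCA-fixed, SRB-stained (0.1%) and read at 560 nm. Gain of signal relative to DMSO defines activity.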

[13] = read-out: Matrix Metallopeptidase 1 (MMP1), MMP1 (gene 4312); test: BSK_MyoF_MMP1: BioMAP Diversity Plus: MyoF Assay for Matrix Metallopeptidase 1 (MMP1) Biomarker Activity (AID 2284268); details: primary human lung fibroblasts
Outline: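 ELISA readout of MMP1 in primary human lung fibroblast cultures, 24 h post-dosing. Gain of signal versus DMSO vehicle control defines activity. Parallel SRB staining (0.1% after 10% TCA fixation, 560 nm) flags overt cytotoxicity.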

[14] = STM_H9_OrnCyssISnorm_ratio: Stemina devTOX quickPredict H9 human embryonic stem cell (hESC)-based Assay for Ornithine (ORN):Cystine (CYSS) Ratio (AID 2283714; active = hit-call score of the fitted dose curve at least 0.9, where 1 is the maximum)
Outline: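 Ratio of internal-standard-normalized ornithine to cystine, measured by UPLC-HRMS in spent media from the last 24 h. H9 cells kept pluripotent, dosed 72 h with daily media and compound renewal; DMSO 0.1% serves as baseline.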

[15] = target: Nuclear receptor subfamily 1 group I member 3 (Homo sapiens) (UniProt Q14994); test: ATG_CAR_TRANS: Attagene TRANS-FACTORIAL HepG2 Assay for human Constitutive Androstane Receptor (CAR) (AID 2282969; active = hit-call score of the fitted dose curve at least 0.9, where 1 is the maximum;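 also: activators raise reporter mRNA above DMSO so AC50 marks induction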); details: HepG2 Attagene TRANS-FACTORIAL CAR reporter
Chain of Nuclear receptor subfamily 1 group I member 3 (Homo sapiens) (Q14994 whole entry, looked up, the tested form may be a part): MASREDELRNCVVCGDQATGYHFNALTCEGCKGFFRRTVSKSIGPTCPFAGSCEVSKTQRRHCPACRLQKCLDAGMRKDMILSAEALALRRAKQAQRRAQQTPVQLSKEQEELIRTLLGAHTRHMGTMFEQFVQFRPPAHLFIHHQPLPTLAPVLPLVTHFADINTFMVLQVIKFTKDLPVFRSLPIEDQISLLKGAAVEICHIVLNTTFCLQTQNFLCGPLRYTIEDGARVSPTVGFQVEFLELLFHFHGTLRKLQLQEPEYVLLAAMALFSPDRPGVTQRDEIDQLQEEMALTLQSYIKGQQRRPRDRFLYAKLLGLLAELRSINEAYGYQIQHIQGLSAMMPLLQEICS
Outline: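 Signal is reporter mRNA induction relative to DMSO, measured 24 h after dosing by RT-PCR with fluorescent primer extension and capillary electrophoresis. Human HepG2 liver cells carried transiently transfected chimeric NR-Gal4/GAL4-UAS reporter constructs.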

[16] = target: human Peroxisome Proliferator-activated Receptor delta (PPARd), PPARD (gene 5467) (UniProt Q03181); test: ATG_PPARd_TRANS: Attagene TRANS-FACTORIAL HepG2 Assay for human Peroxisome Proliferator-activated Receptor delta (PPARd) (AID 2283002; active = hit-call score of the fitted dose curve at least 0.9, where 1 is the maximum)
Chain of human Peroxisome Proliferator-activated Receptor delta (PPARd), PPARD (gene 5467) (Q03181 whole entry, looked up): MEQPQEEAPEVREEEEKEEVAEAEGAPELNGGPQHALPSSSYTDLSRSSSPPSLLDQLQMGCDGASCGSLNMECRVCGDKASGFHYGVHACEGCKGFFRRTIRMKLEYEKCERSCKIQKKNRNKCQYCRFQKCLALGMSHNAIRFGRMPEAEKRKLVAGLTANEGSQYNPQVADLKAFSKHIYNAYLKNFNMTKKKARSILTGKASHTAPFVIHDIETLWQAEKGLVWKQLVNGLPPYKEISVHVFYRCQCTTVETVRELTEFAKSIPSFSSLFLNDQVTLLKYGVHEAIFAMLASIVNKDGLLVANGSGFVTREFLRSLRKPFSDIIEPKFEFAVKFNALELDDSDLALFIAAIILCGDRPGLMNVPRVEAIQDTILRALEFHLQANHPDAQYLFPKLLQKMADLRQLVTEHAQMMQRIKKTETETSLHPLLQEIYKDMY
Outline: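 Cell-based TRANS reporter: HepG2, transient MRTU transfection, 24 h exposure. Readout = reporter mRNA (RT-PCR/CE, 6-FAM). Gain-of-signal fit vs DMSO control.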

[17] = target: Thyroid hormone receptor alpha (Rattus norvegicus) + Thyroid hormone receptor beta (Rattus norvegicus) (UniProt P18113+P63059); test: TOX21_TR_LUC_GH3_Antagonist_Followup: Tox21 GH3 Thyroid Hormone Receptor Antagonism Luciferase Follow-Up Assay (AID 2283942; active = hit-call score of the fitted dose curve at least 0.9, where 1 is the maximum)
Outline: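 Loss of T3-driven (1.0 nM final) reporter activity in GH3 cells was read by ONE-Glo luminescence after 24 h incubation at 37C; 15-point compound series spanned 92 uM to 5nM final, 1,500 cells/well.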

[18] = TOX21_TRB_BLA_Antagonist_Followup_viability: Viability Assessment in the Tox21 Thyroid Hormone Receptor beta Antagonism Beta-lactamase (BLA) Follow-Up Assay (AID 2283961; active = hit-call score of the fitted dose curve at least 0.9, where 1 is the maximum)
Outline: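 HEK293T cells stably expressing GAL4-DBD/human TRβ-LBD with UAS-bla reporter, 3,000 cells/well in phenol red-free DMEM, 2% charcoal-stripped FBS. Compounds at 11 concentrations in triplicate, 18 h at 37C/5% CO2; viability by CellTiter-Glo luminescence after 30 min at room temperature.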

[19] = target: Retinoic acid receptor RXR-alpha (Homo sapiens) (UniProt P19793); test: TOX21_TR_RXR_BLA_Antagonist_Followup_ratio: Tox21 Thyroid Hormone Receptor beta Retinoid X Receptor alpha (RXRa) Antagonism Beta-lactamase (BLA) Follow-Up Assay, Ratio (AID 2283972; active = hit-call score of the fitted dose curve at least 0.9, where 1 is the maximum)
Chain of Retinoic acid receptor RXR-alpha (Homo sapiens) (P19793 whole entry, looked up): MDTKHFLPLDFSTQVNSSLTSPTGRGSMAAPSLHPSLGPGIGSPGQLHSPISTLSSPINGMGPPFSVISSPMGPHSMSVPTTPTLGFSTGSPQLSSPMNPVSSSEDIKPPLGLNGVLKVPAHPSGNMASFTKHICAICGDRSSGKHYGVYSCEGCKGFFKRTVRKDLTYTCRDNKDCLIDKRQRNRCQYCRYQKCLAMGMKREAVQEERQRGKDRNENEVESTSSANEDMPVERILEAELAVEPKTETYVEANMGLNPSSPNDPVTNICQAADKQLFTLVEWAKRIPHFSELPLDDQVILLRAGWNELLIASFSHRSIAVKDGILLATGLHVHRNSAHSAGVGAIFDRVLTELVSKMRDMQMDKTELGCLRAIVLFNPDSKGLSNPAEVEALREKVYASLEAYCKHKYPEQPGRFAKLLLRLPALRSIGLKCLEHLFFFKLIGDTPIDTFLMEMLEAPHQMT
Outline: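 RXRa-UAS-bla HEK293T cells in phenol red-free DMEM with 2% charcoal-stripped FBS; compounds at 11 concentrations in triplicate, 16 h at 37C. LiveBLAzer FRET-B/CCF4-AM substrate 2 h at room temperature; read as 460:530 nm ratio versus DMSO.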

[20] = TOX21_TR_RXR_BLA_Antagonist_Followup_viability: Viability Assessment in the Tox21 Thyroid Hormone Receptor beta Retinoid X Receptor alpha (RXRa) Antagonism Beta-lactamase (BLA) Follow-Up Assay (AID 2283979; active = hit-call score of the fitted dose curve at least 0.9, where 1 is the maximum)
Outline: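 Follow-up compounds (11 concentrations, triplicate) were incubated 16 h at 37C/5% CO2 with HEK293T RXRa-bla cells seeded at 2,500/well in charcoal-stripped-serum medium. ATP content by CellTiter-Glo luminescence gave viability; curves fitted in both directions against DMSO.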

Measured: AC50

C[Si](C)(C)O[Si](C)(C)O[Si](C)(C)C
inactive: [1] | [2]

CC[N+](CC)(CC(=O)Nc1c(C)cccc1C)Cc1ccccc1
active: [3] 39.8 µM
inactive: [4] | [5] | [6] | [7] | [8] | [9] | [10] | [11] | [12] | [13]

CCCCCC[C@@H](O)C/C=C\CCCCCCCC(=O)O
active: [14] 30.9 µM
inactive: [1] | [2]

CCCCCCCCCC/C=C/C1CC(=O)OC1=O (configuration not stated)
inactive: [3] | [4] | [5] | [6] | [7] | [8] | [9] | [10] | [11] | [12] | [13]

Oc1cccc2ccccc12
active: [1] 39.1 µM | [2] 49.2 µM | [14] 7.48 µM | [5] 5.51 µM | [13] 12.1 µM
not listed: [15] | [16] | [17] | [18] | [19] | [20]
inactive: all other assays above

OC(C(F)(F)F)(C(F)(F)F)C(O)(C(F)(F)F)C(F)(F)F
inactive: [8]
active: [4] 46.2 µM and 45.7 µM | [5] 41 µM and 39.5 µM | [6] 26.7 µM and 22.3 µM | [7] 46 µM and 48.1 µM | [9] 13.6 µM and 13.9 µM | [10] 53.5 µM | [11] 30 µM and 46.7 µM | [12] 36.7 µM and 37.8 µM | [13] 48.4 µM and 47.9 µM

Cc1c(C(N)=O)cc([N+](=O)[O-])cc1[N+](=O)[O-]
inactive: [14]

CCCCCCOC(=O)CCCCCCCC(=O)OCCCCCC
inactive: [15]

COc1ccccc1OCC(O)CO (configuration not stated)
inactive: [16]

Oc1ccc(Oc2ccccc2)cc1
inactive: [16]

CC(C)(C)NC(=O)[C@@H]1CN(Cc2cccnc2)CCN1C[C@@H](O)C[C@@H](Cc1ccccc1)C(=O)N[C@H]1c2ccccc2C[C@H]1O
inactive: [15] | [16]

O=C(O)Cc1c[nH]c2ccccc12
inactive: [15]

CC[N+](CC)(CC(=O)Nc1c(C)cccc1C)Cc1ccccc1 (tested in a mixture with another compound)
inactive: [14]

C=C(C)C(=O)OCC1CCCO1 (configuration not stated)
inactive: [15] | [16]

O=[Se](O)O
active: [17] 4.84 µM | [18] 2.02 µM | [19] 2.26 µM | [20] 5.16 µM

Cc1oc(C)c(C(=O)Nc2ccccc2)c1C
inactive: [17] | [18] | [19] | [20]

O=C(CCCCCCC(=O)Nc1ccccc1)NO
inactive: [18] | [19] | [20]
active: [17] 5.8 µM

CO[C@H]1C[C@@H]2CC[C@@H](C)[C@@](O)(O2)C(=O)C(=O)N2CCCC[C@H]2C(=O)O[C@H]([C@H](C)C[C@@H]2CC[C@@H](O)[C@H](OC)C2)CC(=O)[C@H](C)/C=C(\C)[C@@H](O)[C@@H](OC)C(=O)[C@H](C)C[C@H](C)\C=C/C=C/C=C/1C
active: [17] 0.00703 µM
inactive: [18] | [19] | [20]
